# Inconclusive results are not listed. Calls of active or inactive are those of the source. The calls were made as follows, unless noted: active = hit-call score of the fitted dose curve at least 0.9, where 1 is the maximum; inconclusive = response in the unintended direction; inactive = score below 0.9.
# Legend:
# [1] = biological target: rat Oxytocin Receptor (OXT), Oxtr (gene 25342) (UniProt P70536); assay: NVS_GPCR_rOXT: NovaScreen (NVS) G Protein-Coupled Receptor Assay for rat Oxytocin Receptor (OXT) (AID 2283330)
# Protocol: NVS_GPCR_rOXT is a biochemical, single-readout assay that uses extracted gene-proteins from Rat uterine membranes in a tissue-based cell-free assay. Measurements were taken 1 hour after chemical dosing in a 48-well plate.NVS_GPCR_rOXT is one of one assay component(s) measured or calculated from the NVS_GPCR_rOXT assay. It is designed to make measurements of radioligand binding, a form of binding reporter, as detected with scintillation counting signals by Filter-based radiodetection technology.Data from the assay component NVS_GPCR_rOXT was analyzed into 1 assay endpoint. This assay endpoint, NVS_GPCR_rOXT, was analyzed in the positive analysis fitting direction relative to DMSO as the negative control and baseline of activity. […] Furthermore, this assay endpoint can be referred to as a primary readout, because the performed assay has only produced 1 assay endpoint. […]
# Binding assays used specific radioligands (tritiated, iodinated) with non-radioactive competitive displacement ligands in agonist or antagonist protocols (as indicated) and various reference compounds and inhibitors to titrate specific binding to receptors and transporters. Most enzyme assays (CYPs, kinases, phosphatases, proteases, HDACs) used recombinant protein and specific substrates (fluorescence mostly, some colorimetric and radioactive) and inhibitors, followed by a biochemical separation of substrate and product. […]
# [2] = biological target: rat Gamma-Aminobutyric Acid Type A Receptor BDZ, alpha 6 site (GABARa6), Gabra6 (gene 29708) (UniProt P30191); assay: NVS_LGIC_rGABARa6: NovaScreen (NVS) Ligand-Gated Ion Channel Assay for rat Gamma-Aminobutyric Acid Type A Receptor BDZ, alpha 6 site (GABARa6) (AID 2283339)
# Outline: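 Rat cerebellar membranes; radioligand binding, filtration and scintillation counting, read 1 h after dosing. Single-concentration duplicate screen at 25 uM, then concentration-response up to 50 uM for actives; loss of signal fitted versus DMSO baseline.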
# [3] = biological target: Voltage-gated inwardly rectifying potassium channel KCNH2 (Homo sapiens) (UniProt Q12809); assay: NVS_IC_hKhERGCh: NovaScreen (NVS) Ion Channel Assay for human Potassium Channel ERG (KhERGCh) (AID 2283333)
# Outline: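 Cell-free radioligand competition binding on hERG protein extracted from CHO cells, read by filter-based scintillation counting 0.75 h after dosing. Primary screen at 25 uM in duplicate, actives followed in concentration series. Signal loss fitted versus DMSO.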
# [4] = NVS_IC_rCaBTZCHL: NovaScreen (NVS) Ion Channel Assay for Calcium Channel, Type L, Benzothiazepine Site (CaBTZCHL) (AID 2283337)
# Outline: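 Competitive displacement of a site-specific radioligand from rat cortex membranes, measured as signal loss against DMSO baseline by filter radiodetection after 1.5 h. Single-point 25 uM primary screen.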
# [5] = biological target: Glutamate receptor ionotropic, kainate 1 (Rattus norvegicus) (UniProt P22756); assay: NVS_IC_rKAR: NovaScreen (NVS) Ion Channel Assay for rat Kainic Acid Receptors (KAR) (AID 2283334; active = hit-call score of the fitted dose curve at least 0.9, where 1 is the maximum; inactive = score below 0.9)
# Outline: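 Radioligand displacement binding using rat forebrain membranes, 1 h incubation, filter-based scintillation counting. Screened in duplicate at 25 uM, with actives retested in concentration-response up to 50 uM; fitted against DMSO.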
# [6] = biological target: Small conductance calcium-activated potassium channel protein 1 (Rattus norvegicus) (UniProt P70606); assay: NVS_IC_rKCaCh: NovaScreen (NVS) Ion Channel Assay for rat Potassium Channel, Ca2+ Act., VI (KCaCh) (AID 2283336)
# Outline: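 Radioligand binding to rat forebrain membranes, cell-free, read 1 hour after dosing by filter-based scintillation counting. Compounds first run in duplicate at 25 uM, actives then in concentration series; loss of signal vs DMSO indicates displacement.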
# Sequence of rat Oxytocin Receptor (OXT), Oxtr (gene 25342) (P70536 whole entry, looked up): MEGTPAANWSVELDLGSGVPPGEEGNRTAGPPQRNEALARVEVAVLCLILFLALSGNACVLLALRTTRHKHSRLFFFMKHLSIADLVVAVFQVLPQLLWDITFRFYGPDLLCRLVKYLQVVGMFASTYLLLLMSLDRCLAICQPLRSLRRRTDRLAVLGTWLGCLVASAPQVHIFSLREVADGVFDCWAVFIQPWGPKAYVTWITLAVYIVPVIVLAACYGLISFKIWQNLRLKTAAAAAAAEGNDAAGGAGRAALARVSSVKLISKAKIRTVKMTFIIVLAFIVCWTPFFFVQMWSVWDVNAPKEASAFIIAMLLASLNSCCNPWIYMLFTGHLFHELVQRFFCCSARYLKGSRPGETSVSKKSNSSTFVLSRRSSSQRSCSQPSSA
# Sequence of Voltage-gated inwardly rectifying potassium channel KCNH2 (Homo sapiens) (Q12809 whole entry, looked up): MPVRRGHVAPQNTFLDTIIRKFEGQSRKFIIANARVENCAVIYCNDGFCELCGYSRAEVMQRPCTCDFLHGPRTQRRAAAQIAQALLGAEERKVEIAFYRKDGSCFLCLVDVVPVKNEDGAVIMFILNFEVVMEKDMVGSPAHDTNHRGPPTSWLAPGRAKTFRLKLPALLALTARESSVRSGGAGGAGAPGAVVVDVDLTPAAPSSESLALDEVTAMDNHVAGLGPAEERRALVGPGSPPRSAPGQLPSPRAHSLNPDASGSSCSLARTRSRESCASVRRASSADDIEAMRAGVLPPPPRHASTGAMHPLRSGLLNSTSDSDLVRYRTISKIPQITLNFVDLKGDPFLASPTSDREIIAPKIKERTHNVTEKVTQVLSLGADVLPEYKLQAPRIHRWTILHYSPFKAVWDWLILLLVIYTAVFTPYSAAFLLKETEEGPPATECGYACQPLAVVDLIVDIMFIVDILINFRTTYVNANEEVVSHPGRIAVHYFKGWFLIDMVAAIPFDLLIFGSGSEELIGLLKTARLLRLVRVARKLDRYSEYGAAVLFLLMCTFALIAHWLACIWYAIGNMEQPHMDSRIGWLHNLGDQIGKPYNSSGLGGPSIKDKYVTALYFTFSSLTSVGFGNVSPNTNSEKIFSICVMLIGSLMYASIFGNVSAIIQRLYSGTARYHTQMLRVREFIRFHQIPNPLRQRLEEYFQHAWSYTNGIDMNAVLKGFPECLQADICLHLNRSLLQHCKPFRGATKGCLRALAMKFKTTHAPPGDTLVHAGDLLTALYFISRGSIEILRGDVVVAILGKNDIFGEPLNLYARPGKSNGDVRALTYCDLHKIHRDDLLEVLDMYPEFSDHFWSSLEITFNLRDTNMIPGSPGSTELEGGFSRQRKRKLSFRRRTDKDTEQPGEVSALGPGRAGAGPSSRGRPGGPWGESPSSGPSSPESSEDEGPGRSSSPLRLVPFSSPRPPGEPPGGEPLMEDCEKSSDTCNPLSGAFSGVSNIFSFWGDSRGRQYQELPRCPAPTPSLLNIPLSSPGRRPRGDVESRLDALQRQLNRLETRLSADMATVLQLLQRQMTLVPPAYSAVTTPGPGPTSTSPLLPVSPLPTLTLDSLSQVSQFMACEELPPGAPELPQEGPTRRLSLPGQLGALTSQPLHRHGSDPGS
# Sequence of rat Gamma-Aminobutyric Acid Type A Receptor BDZ, alpha 6 site (GABARa6), Gabra6 (gene 29708) (P30191 whole entry, looked up): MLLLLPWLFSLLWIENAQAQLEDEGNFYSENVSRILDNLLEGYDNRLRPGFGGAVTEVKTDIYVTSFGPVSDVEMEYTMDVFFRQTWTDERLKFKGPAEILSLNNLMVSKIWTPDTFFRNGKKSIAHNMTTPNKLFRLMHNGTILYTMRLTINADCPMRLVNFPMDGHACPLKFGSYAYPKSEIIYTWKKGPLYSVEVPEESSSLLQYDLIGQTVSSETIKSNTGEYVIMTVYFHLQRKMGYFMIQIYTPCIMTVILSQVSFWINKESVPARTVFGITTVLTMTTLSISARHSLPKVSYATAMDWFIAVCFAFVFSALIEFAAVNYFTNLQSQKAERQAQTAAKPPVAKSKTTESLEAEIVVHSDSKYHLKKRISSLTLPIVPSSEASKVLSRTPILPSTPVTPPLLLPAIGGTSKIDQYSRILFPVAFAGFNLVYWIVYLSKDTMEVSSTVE
# Sequence of Glutamate receptor ionotropic, kainate 1 (Rattus norvegicus) (P22756 whole entry, looked up): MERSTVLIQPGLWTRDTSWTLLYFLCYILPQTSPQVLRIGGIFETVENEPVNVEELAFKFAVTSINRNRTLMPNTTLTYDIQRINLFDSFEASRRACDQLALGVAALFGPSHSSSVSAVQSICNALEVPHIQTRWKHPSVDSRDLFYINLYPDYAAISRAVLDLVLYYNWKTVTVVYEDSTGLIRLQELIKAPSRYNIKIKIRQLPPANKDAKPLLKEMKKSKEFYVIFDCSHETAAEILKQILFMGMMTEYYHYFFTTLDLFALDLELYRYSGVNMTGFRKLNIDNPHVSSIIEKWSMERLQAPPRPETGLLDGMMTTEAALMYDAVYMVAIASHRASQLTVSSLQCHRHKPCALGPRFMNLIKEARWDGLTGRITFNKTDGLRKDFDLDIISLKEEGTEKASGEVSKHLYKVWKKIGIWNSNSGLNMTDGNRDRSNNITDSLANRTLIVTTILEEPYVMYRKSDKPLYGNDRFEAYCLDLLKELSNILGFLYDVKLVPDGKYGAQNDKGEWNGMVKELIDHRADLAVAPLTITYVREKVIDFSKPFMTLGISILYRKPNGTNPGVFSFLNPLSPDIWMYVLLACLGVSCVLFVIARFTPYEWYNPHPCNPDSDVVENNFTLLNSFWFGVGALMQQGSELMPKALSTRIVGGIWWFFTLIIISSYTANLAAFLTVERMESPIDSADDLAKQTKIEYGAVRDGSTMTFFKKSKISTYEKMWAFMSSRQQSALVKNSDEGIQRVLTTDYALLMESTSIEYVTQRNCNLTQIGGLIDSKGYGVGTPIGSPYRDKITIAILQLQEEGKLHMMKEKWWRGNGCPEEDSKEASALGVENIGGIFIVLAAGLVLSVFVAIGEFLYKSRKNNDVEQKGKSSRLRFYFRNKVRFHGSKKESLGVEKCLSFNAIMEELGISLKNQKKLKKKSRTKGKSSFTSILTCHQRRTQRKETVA
# Sequence of Small conductance calcium-activated potassium channel protein 1 (Rattus norvegicus) (P70606 whole entry, looked up): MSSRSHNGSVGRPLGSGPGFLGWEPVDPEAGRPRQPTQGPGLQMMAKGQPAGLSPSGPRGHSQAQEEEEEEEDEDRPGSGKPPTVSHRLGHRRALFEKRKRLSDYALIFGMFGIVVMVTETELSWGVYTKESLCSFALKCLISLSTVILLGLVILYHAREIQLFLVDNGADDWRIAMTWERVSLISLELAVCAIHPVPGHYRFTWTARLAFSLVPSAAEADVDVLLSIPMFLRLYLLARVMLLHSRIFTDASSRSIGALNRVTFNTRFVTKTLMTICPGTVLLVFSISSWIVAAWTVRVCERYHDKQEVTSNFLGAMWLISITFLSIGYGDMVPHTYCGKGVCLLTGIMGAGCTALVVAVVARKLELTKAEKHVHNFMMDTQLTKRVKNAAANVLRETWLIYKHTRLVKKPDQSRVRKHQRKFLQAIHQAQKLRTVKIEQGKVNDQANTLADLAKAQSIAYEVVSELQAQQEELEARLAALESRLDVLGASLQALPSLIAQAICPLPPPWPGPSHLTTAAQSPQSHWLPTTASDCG
structure (smiles),measurement,setting,value
CNc1cnn(-c2cccc(C(F)(F)F)c2)c(=O)c1Cl,outcome,[1],inactive
CSc1nnc(C(C)(C)C)c(=O)n1N,outcome,[1],inactive
FC(F)C(F)(F)OCC(Cn1cncn1)c1ccc(Cl)cc1Cl (stereo not given),outcome,[2],inactive
CC[C@H](C)[C@H]1O[C@]2(C=C[C@@H]1C)C[C@@H]1C[C@@H](C/C=C(\C)[C@@H](O[C@H]3C[C@H](OC)[C@@H](O[C@H]4C[C@H](OC)[C@@H](NC)[C@H](C)O4)[C@H](C)O3)[C@@H](C)/C=C/C=C3\CO[C@@H]4[C@H](O)C(C)=C[C@@H](C(=O)O1)[C@]34O)O2,AC50,[3],0.00229 µM (active)
same,AC50,[4],10 µM (active)
CSc1nc(NC(C)C)nc(NC(C)C)n1,AC50,[3],6.4 µM (active)
COP(=O)(NC(C)=O)SC (stereo not given),outcome,[5],inactive
CN(C)C(=O)Nc1cccc(C(F)(F)F)c1,outcome,[6],inactive
same,outcome,[2],inactive
CC1=NNC(=O)N(/N=C/c2cccnc2)C1,outcome,[4],inactive

# Reference: PubChem BioAssay (EPA / NIEHS)
